# Bioassay records from PubChem.
# An excerpt weighted towards active compounds, which were near 18% of everything screened.
# CtBP-E1A inh – inhibitors of CtBP/E1A interaction | 0.49% of 340,000 active | activity change, % (test concentration not listed) | AlphaScreen GST-E1A/His-CtBP binding, 1536-well; stronger effect = lower value; in the data active = activity change below about -65%; inconclusive = mostly about -30% to -63%
#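 Protein mix (5X: 125 nM each GST-E1A, His-CtBP) was incubated with pinned compound 2 h at 37 deg C in dark, in 50 mM Tris pH 8.0 buffer with 300 mM NaCl. Glutathione donor and nickel acceptor beads followed; AlphaScreen signal read after 1 h.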
# TDP1 cell CPT – DT40-hTDP1 cell growth loss with CPT | chicken DT40 Tdp1-/-;hTDP1 cells + 20 nM CPT, ATP luminescence, 48 h | 12% of 420,000 active | Potency, µM (highest dose often 46.2 µM), most hits filed as inhibitors; note: nearly all actives have a fitted effect of over 55% in size
#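 Cell growth measured by CellTiter-Glo luminescence after a minimum 48 h, 37 C compound exposure with 20 nM CPT in Tdp1-knockout DT40 cells stably expressing hTDP1, seeded 400/well; qHTS titration format.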
# IL1B secr inh – blocks inflammasome-driven IL-1 beta release; THP-1 LPS/ATP IL-1B secretion, AlphaLISA, 16 h; stronger effect = lower value; activity change, % at 57.5 µM; 4.7% of 360,000 active; in the data active = activity change below about -50%; inconclusive = mostly about -30% to -49%
#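 THP-1 cells pretreated 1 hr with compounds (up to 57.5 uM final), then stimulated with LPS (250 ng/mL final) plus ATP (1.25 mM final); secreted IL-1B measured by AlphaLISA after 16 hr, decreased signal indicating inhibition.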
# TDP1 inh – blocks human tyrosyl-DNA phosphodiesterase 1 | recombinant TDP1, AlphaScreen DNA substrate cleavage | Potency, µM (top dose mostly 130 µM), actives largely listed as inhibitors | 0.28% of 350,000 active; note: nearly all actives have a fitted effect of over 40% in size
# Target sequence (Q9NUW8 whole entry, looked up): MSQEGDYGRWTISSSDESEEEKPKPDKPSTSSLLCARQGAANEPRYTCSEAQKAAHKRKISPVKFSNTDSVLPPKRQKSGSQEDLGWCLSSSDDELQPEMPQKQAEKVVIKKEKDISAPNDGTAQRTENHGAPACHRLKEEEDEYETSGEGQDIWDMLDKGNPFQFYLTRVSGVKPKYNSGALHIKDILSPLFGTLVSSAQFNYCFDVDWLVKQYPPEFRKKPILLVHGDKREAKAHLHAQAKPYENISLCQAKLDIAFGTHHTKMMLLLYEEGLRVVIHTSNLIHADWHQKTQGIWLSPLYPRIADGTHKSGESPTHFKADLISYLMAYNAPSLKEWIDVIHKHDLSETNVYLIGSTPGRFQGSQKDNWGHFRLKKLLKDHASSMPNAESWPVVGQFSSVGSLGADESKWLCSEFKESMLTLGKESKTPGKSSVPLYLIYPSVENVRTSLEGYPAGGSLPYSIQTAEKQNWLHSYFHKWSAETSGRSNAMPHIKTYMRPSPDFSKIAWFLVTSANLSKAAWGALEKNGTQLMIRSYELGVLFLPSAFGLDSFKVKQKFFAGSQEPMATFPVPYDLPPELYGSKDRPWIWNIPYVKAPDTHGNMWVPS
#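 E. coli-derived human Tdp1, 1 nM final. Cpd preinc 15 min RT; substrate 15 nM final, 5 min RT; AS bead mix 10 ug/ml final, 10 min RT. Signal loss = tyrosine-FITC cleavage. No-enzyme wells = max signal.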
# Six1-Eya2 inh – inhibitors of human Six1/Eya2 interaction. AlphaScreen GST-Six1/His-Eya2 binding, biochemical; stronger effect = lower value. activity change, % (no concentration beside the values). Q15475+O00167. 0.56% of 360,000 active. AID 651725; in the data active = activity change below about -65%; inconclusive = mostly about -30% to -63%
#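 Homogeneous AlphaScreen proximity assay pairing GST-Six1 with His-tagged Eya2 (added as 5X mix: 250 nM and 500 nM) in 50 mM Tris pH 8.0, 300 mM NaCl, 1 mM TCEP. Glutathione donor and nickel acceptor beads; 1 h, 37 °C, dark.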
# DT40 TDP1 no CPT – qHTS for Inhibitors of human tyrosyl-DNA phosphodiesterase 1 (TDP1): qHTS in cells in absence of CPT; 15% of 420,000 active; Potency, µM (series often up to 46.2 µM), usual class: inhibitors; DT40 Tdp1-/- hTDP1 cells, no CPT, ATP luminescence, 48 h; note: nearly all actives have a fitted effect of over 55% in size
#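 Chicken DT40 Tdp1-/- cells complemented with human TDP1, screened without camptothecin (DMSO vehicle only), 400 cells/well. Compounds pin-transferred, cells incubated at 37 °C for at least 48 hr. Growth read as ATP-dependent luminescence (CellTiter-Glo, 30 min at RT).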
# Hits are given with their value; – = inactive; ? = inconclusive; · = no result given; [ ] = dose if it differs, or a comment. Unless noted, calls come from the whole dose curve; as a rule, active = well fitted curve in the direction sought with a large enough effect; inconclusive = small, poorly fitted or top-dose-only effect, or another doubt; inactive = no such curve, though single readings can be large; an effect the other way counts as inactive or inconclusive.
SMILES,CtBP-E1A inh,TDP1 cell CPT,IL1B secr inh,TDP1 inh,Six1-Eya2 inh,DT40 TDP1 no CPT
COc1ccc(S(=O)(=O)NCCc2csc(-c3cccnc3)n2)cc1,–,15µM,–,–,–,–
Nn1c(SCC(=O)Nc2ccc(S(N)(=O)=O)cc2)nnc1C(F)(F)F,–,–,–,–,–,–
Cc1ccnc(NC(=O)c2c(C)oc3ncn(CC(C)C)c(=O)c23)c1,·,?,·,–,·,?
OCC1(Cc2cccc(Cl)c2)CCCN(Cc2ccc(F)c(F)c2)C1 (stereo not drawn),–,23µM,-55,·,–,?
COc1cc(NS(=O)(=O)c2ccc(Nc3nc(-c4ccccn4)cs3)cc2)nc(OC)n1,-76,–,–,–,-79,–
CC1=C(c2ccc(C)c(C)c2)S(=O)(=O)N=C1N1CCC(C(=O)Nc2ccc(Cl)cc2)CC1,·,16µM,·,–,·,15µM
CN(C)c1ccc(N=Nc2ccccc2Br)cc1,-90,–,–,·,-87,–
CCCCN(C(=O)Cn1nnc2ccccc21)C(C(=O)NCCOC)c1ccc(OC)cc1 (stereo not drawn),–,–,–,–,–,–
COc1ccc(Br)c(C(=O)N2CCN(S(=O)(=O)/C=C/c3ccccc3)CC2)c1,–,–,–,–,–,–
Cc1nn(C)c(C)c1CN(Cc1nc(-c2cc(F)ccc2F)oc1C)C1CC1,–,?,–,–,–,?
O=C(O)[C@H]1NCCC[C@H]1C(=O)O,·,·,·,–,·,·
Oc1ccc(C2C[C@H]3CC[C@@H]2C3)cc1O (stereo partly drawn),–,12µM,–,·,–,?
O=c1c2ccccc2nc(/C=C/c2cccc(Br)c2)n1CCCO,–,?,-85.5,·,–,13µM
COc1ccc([C@@H]2CC=C(C(=O)O)[C@H](c3ccc(Br)cc3)N2S(=O)(=O)c2ccc(C)cc2)cc1OC,–,–,–,–,–,–
COc1ccc(C(=O)NCCn2cc(SCC(=O)N3CCOCC3)c3ccccc32)cc1,–,–,–,–,–,–
CCOC(=O)c1nc(C)nc(Sc2n[nH]c(-c3ccc(C(C)(C)C)cc3)n2)c1C,–,?,–,–,–,18.4µM
Cc1ccnc(NC(c2ccccc2F)c2ccc3cccnc3c2O)c1 (stereo not drawn),·,·,·,–,·,·
COc1ccc(C2=C(C)C(=O)N(Cc3ccc(C(=O)Nc4cc(C)ccc4C)cc3)S2(=O)=O)cc1,·,18µM,·,–,·,10µM
Cc1cccc(N(Cc2ccccc2)C(=O)c2cccc(S(=O)(=O)N3CC(C)OC(C)C3)c2)c1 (stereo not drawn),–,11.6µM,–,–,–,10.3µM
CSc1ccccc1C(=O)N1CCc2ccc(NC(=O)c3ccccn3)cc2C1,–,13µM,–,·,–,12µM
O=S(=O)(c1ccc2c(c1)OCCO2)N1CCC(c2nc3ccc(Cl)cc3[nH]2)CC1,?,8.2µM,-72,–,?,12µM
O=C(Cn1ccc([N+](=O)[O-])n1)NCc1nc2ccccc2[nH]1,–,–,–,–,–,–
O=C(c1ccc2c(c1)N(Cc1ccc(F)cc1)C(=O)c1ccccc1S2=O)N1CCOCC1 (stereo not drawn),·,–,·,–,·,–
CCOc1ccccc1C(=O)Nc1ccsc1C(=O)OC,–,4.1µM,–,–,–,3.7µM
CC(C)CNC(=O)c1c(-c2ccccc2)c(-c2ccccc2)nn(C)c1=O,·,?,·,–,·,?
SMILES,CtBP-E1A inh,TDP1 cell CPT,IL1B secr inh,TDP1 inh,Six1-Eya2 inh,DT40 TDP1 no CPT
COc1cc(C2C(C#N)=C(C)NC3=C2C(=O)c2ccccc23)cc(OC)c1OC (stereo not drawn),–,1.03µM,–,–,–,0.581µM
O=C(COC(=O)C1CC(=O)N(Cc2ccccc2)C1)Nc1ccc2c(c1)OCO2 (stereo not drawn),–,–,–,–,–,–
COc1cccc(CN(C)CC(=O)Nc2sc3c(c2C#N)CCC3)c1OC,–,–,–,–,–,–
Cc1ccc(O)c(-c2cc(C(=O)Nc3ccc(S(=O)(=O)N4CC(C)OC(C)C4)cc3)[nH]n2)c1 (stereo not drawn),–,26µM,-74,–,–,23µM
Fc1ccc2ncc3c(-c4ccccc4)n[nH]c3c2c1,·,–,·,–,·,–
Cc1cc(C)c2[nH]c(=O)c(CN(CC3CCCO3)C(=O)C3CCCO3)cc2c1 (stereo not drawn),–,–,–,–,–,–
CS(=O)(=O)N1CCC(C(=O)Nc2ccc(Cl)c(C(F)(F)F)c2)CC1,–,?,–,–,–,23µM
COc1cc(-c2cc3nc(NC4CCCCC4)ccn3n2)cc(OC)c1OC,–,16µM,–,·,–,10µM
CCN(c1ccccc1)S(=O)(=O)c1ccc(C(=O)NC2CCN(Cc3ccccc3)CC2)cc1,–,8.2µM,?,–,–,7.3µM
CCc1ccc2nc(N(CCCN(C)C)C(=O)c3ccc(S(=O)(=O)N4CCCC4)cc3)sc2c1,?,?,–,–,–,?
Cc1ccc2nc3c(cc(C(=O)NCCc4ccccc4)c(=N)n3CCN3CCOCC3)c(=O)n2c1,–,?,–,–[0.0935 µM],–,25.9µM
C/C(Cn1cnc([N+](=O)[O-])n1)=N\NC(=O)c1ccncc1,–,–,–,–,–,–
COC(=O)CCc1sc(NC2CCCCC2)nc1-c1ccc(OC)cc1,–,21µM,–,–,–,18µM
COc1ccc(-c2nc3c4ccccc4ccn3c2CC2CCCCC2)cc1OC,–,?,–,·,–,23.1µM
CCCc1oc2ccc(NS(=O)(=O)c3ccc(OC)cc3)cc2c1C(=O)OCC,·,1.8µM,·,–,·,1.2µM
CCc1ccccc1N(CC)C(=O)c1cn(CC)c(=O)c2cc(OC)c(OC)cc12,–,?,–,–,–,20.6µM
Cc1ccc(S(=O)(=O)Nc2cccc3ncccc23)s1,-81,0.92µM,-112,–,-86,1µM
O=C(CSC(=S)N1CCCC1)c1cc(Br)cc(Br)c1O,–,?,–,–,–,?
Cc1cccc(-n2c(C)cc(/C=N/n3cnnc3)c2C)c1,–,23µM,–,–,–,?
COC(=O)c1ccc(CNC(=O)COc2ccccc2Br)o1,–,–,–,–,–,–
Cc1ccc(NC(=O)C2CCC(CNS(=O)(=O)c3ccc4c(c3)C(C)(C)C(=O)N4C)CC2)cc1 (stereo not drawn),·,–,·,–,·,–
